From PubChem BioAssay
“And” between values parts separate entries of the source, which are not always exact repeats. Equal values may be shown once. For some of these results: Measured potencies and affinities stand elsewhere. A structure can be active in one record and inactive in another. The source made the active and inactive calls. Unless noted, no rule for the calls is given here.

Assays:
[1] = antimalarial activity against Dd2 strain (AID 2302;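 active = growth inhibition above 50% at the single 2 µM test dose, taken to imply half-maximal potency below 2 µM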;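 also: 0% = DMSO untreated growth and 100% = chloroquine plus artemisinin killed control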); settings: P. falciparum Dd2 in RBCs, LDH growth readout, 72 h; at 2 µM; stronger effect = higher value
[2] = HepG2 cytotoxicity, primary screen, cytotoxicity control for P. falciparum antimalarial project, cell-based, ATP luminescence (AID 2303;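 active = inhibition above 50%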;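 also: 0% = DMSO wells and 100% = digitonin-killed cells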); settings: HepG2 viability, 24-48 h, at 10 µM, stronger effect = higher value
[3] = biological target: L-lactate dehydrogenase (Plasmodium falciparum (isolate CDC / Honduras)) (UniProt Q27743); assay: PfLDH activity inhibition – cell lysate, 3D7 strain, counter-screen for P. falciparum growth inhibition project (AID 2304);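 also: 0% = vehicle and 100% = reference inhibitor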; settings: P. falciparum 3D7 crude extract, LDH APAD/NBT absorbance; at 2 µM; stronger effect = higher value
[4] = inhibition of 3D7 malaria parasite growth – strain 3D7 (AID 2306);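 also: 0% = DMSO wells and 100% = chloroquine plus artemisinin control wells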; settings: P. falciparum 3D7 erythrocytic growth, LDH absorbance, 72 h; at 2 µM; stronger effect = higher value
[5] = biological target: Calcium-dependent protein kinase 1 (Plasmodium falciparum (isolate 3D7)) (UniProt P62344); assay: PfCDPK1 kinase inhibitors, biochemical, TCAMS library (AID 1159585; cut-off not given, nearly all actives have IC50 up to about 0.98 µM;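 also: inhibitors leave more ATP so luminescence rises with inhibition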); settings: recombinant PfCDPK1, Kinase-Glo ATP depletion luminescence
[6] = biological target: Plasmodium falciparum protein kinase 6 (PK6, PF3D7_1337100) (UniProt Q8IDW1); assay: PfPK6 kinase inhibitors, biochemical, TCAMS library (AID 1159586); settings: recombinant PfPK6, Kinase-Glo ATP depletion luminescence
[7] = biological target: Protein kinase 7 (PK7), Plasmodium falciparum 3D7 (PF3D7_0213400) (UniProt Q7YTF7); assay: inhibition of Plasmodium PK7 catalytic activity – biochemical, TCAMS antimalarial set, Kinase-Glo luminescence (AID 1159587); settings: recombinant PfPK7, Kinase-Glo ATP depletion luminescence
[8] = biological target: Calcium-dependent protein kinase 4 (Plasmodium falciparum (isolate 3D7)) (UniProt Q8IBS5); assay: PfCDPK4 kinase inhibitors, biochemical, TCAMS library (AID 1159588; cut-off not given, nearly all actives have IC50 up to about 0.91 µM); settings: recombinant PfCDPK4, Kinase-Glo ATP depletion luminescence
Sequence of Calcium-dependent protein kinase 4 (Plasmodium falciparum (isolate 3D7)) (Q8IBS5 whole entry, looked up): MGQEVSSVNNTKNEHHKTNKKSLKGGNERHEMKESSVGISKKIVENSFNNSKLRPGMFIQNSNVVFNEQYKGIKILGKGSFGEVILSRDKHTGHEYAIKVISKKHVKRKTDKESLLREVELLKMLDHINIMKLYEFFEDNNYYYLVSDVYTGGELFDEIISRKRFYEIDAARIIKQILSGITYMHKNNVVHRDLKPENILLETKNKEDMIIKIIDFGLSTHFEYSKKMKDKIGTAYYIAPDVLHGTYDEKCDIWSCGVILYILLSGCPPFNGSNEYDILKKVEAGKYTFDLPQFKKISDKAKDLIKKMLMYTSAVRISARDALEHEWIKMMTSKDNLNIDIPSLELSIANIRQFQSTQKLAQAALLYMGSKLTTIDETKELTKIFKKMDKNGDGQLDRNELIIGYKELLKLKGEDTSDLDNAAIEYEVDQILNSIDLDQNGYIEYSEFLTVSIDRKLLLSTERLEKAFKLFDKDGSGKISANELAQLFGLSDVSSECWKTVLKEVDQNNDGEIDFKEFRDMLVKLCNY

Sequence of Protein kinase 7 (PK7), Plasmodium falciparum 3D7 (PF3D7_0213400) (Q7YTF7 1-343): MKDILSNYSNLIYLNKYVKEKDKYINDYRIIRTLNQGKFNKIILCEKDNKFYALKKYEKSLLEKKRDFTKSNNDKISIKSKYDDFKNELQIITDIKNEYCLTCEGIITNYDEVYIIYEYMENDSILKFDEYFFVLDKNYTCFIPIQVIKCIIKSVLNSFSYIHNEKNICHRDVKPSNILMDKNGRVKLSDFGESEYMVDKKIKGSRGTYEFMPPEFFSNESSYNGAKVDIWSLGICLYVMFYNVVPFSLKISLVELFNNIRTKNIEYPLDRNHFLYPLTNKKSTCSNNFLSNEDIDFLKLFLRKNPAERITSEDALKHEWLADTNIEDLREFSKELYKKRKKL
Sequence of Calcium-dependent protein kinase 1 (Plasmodium falciparum (isolate 3D7)) (P62344 whole entry, looked up): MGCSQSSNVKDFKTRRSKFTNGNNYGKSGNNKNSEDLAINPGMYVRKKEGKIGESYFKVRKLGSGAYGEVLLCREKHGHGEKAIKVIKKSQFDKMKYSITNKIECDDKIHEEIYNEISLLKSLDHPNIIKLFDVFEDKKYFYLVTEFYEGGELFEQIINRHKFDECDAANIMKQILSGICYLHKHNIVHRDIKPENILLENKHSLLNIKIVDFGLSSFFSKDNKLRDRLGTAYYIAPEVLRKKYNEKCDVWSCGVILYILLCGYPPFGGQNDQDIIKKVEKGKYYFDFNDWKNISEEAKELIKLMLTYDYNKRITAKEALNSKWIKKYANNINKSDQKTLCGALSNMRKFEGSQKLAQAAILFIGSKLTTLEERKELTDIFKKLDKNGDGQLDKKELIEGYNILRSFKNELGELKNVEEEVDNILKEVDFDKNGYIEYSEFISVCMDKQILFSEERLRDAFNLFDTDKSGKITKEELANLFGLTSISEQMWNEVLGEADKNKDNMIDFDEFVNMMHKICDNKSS
Sequence of Plasmodium falciparum protein kinase 6 (PK6, PF3D7_1337100) (Q8IDW1 1-305): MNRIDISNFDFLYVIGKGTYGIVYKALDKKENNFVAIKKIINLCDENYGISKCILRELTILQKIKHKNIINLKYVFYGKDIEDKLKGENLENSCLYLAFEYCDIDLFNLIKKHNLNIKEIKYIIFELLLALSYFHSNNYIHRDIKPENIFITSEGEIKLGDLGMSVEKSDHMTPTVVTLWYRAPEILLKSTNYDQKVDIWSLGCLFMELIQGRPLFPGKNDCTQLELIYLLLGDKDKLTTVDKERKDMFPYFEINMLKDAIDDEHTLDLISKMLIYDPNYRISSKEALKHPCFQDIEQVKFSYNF
Sequence of L-lactate dehydrogenase (Plasmodium falciparum (isolate CDC / Honduras)) (Q27743 whole entry, looked up): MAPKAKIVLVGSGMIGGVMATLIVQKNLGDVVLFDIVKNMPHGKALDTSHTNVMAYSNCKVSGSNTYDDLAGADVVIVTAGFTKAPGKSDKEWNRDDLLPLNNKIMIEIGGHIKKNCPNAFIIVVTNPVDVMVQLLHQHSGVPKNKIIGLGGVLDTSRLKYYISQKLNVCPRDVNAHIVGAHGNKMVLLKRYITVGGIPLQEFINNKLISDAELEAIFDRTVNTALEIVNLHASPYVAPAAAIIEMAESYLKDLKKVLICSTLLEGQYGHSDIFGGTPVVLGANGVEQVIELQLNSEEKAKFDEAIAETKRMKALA

| Compound | growth inhibition [1] | inhibition [2] | inhibition [3] | growth inhibition [4] | outcome [5] | outcome [6] | outcome [7] | outcome [8] |
| --- | --- | --- | --- | --- | --- | --- | --- | --- |
| CCCc1c(C(=O)NC2CCC(CN3CCC(c4c[nH]c5ccccc45)CC3)CC2)cnn1-c1ccc(Cl)cc1 (centres undefined) | 37% (inactive) | 53% (active) | 1% (inactive) | 90% (active) | inactive | inactive | inactive | inactive |
| O=C(/C=C/c1ccc(Cl)c(Cl)c1)NCCC1CCC(N2CCC(c3c[nH]c4ccc(O)cc34)CC2)CC1 (centres undefined) | 3% (inactive) | 19% (inactive) | -7% (inactive) | 102% (active) | inactive | inactive | inactive | inactive |
| CCN1CC[C@]2(c3cccc(OC)c3)Cc3nc4ccccc4c(-c4ccccc4)c3C[C@H]2C1 | 98% (active) | 0% (inactive) | -4% (inactive) | 99% (active) | inactive | inactive | inactive | inactive |
| Fc1ccc(N(c2nc(-c3cc(F)cc(C(F)(F)F)c3)cs2)C2CCNCC2)cc1 | 10% (inactive) | 35% (inactive) | -3% (inactive) | 95% (active) | inactive | inactive | inactive | inactive |
| CC1CN=C(Nc2ncc(Cl)cc2Cl)N1 (centres undefined) | 3% (inactive) | 2% (inactive) | 7% (inactive) | 99% (active) | inactive | inactive | inactive | inactive |
| CCCCCCC(C)(C)c1cc(O)c2c3c(c(=O)oc2c1)CCN(Cc1ccccc1)C3 | 99% (active) | 3% (inactive) | 6% (inactive) | 100% (active) | inactive | inactive | inactive | inactive |
| COc1ccc(N(c2nc(-c3cc(Cl)ccc3Cl)cs2)C2CCNCC2)cc1 | 4% (inactive) | 17% (inactive) | -2% (inactive) | 91% (active) | inactive | inactive | inactive | inactive |
| COc1ccc(NC(=S)NC(NC(=O)CF)C(Cl)(Cl)Cl)cc1[N+](=O)[O-] (centres undefined) | -4% (inactive) | 66% (active) | 0% (inactive) | 97% (active) | inactive | inactive | inactive | inactive |
| C/C=C1\CN2CC[C@H]1C[C@H]2[C@H](O)c1ccnc2ccc(OC)cc12 | 45% (inactive) and 61% (active) | -12% (inactive) and -9% (inactive) | 4% (inactive) and -10% (inactive) | 102% (active) and 99% (active) | inactive | inactive | inactive | inactive |
| Cc1nc(C)c(-c2ccc(Oc3ccc(OC(F)(F)F)cc3)cc2)c(OC(=O)N(CCNC(C)C)C(C)C)c1Br | 97% (active) | 35% (inactive) | -2% (inactive) | 98% (active) | inactive | inactive | inactive | inactive |
| CC(Cc1ccc(NC(=O)CCNCc2ccccc2)cc1)NCCc1cccc(Cl)c1 (centres undefined) | 100% (active) | 101% (active) | 3% (inactive) | 101% (active) | inactive | inactive | inactive | inactive |
| O=C(/C=C/c1cc(C(F)(F)F)ccc1F)N1CCC(CN2CCC(c3c[nH]c4ccccc34)CC2)CC1 | 14% (inactive) | 22% (inactive) | -1% (inactive) | 96% (active) | inactive | inactive | inactive | inactive |
| COC(=O)c1ccc(CC(C)NCC(O)c2ccc(Cl)c(Cl)c2)cc1 (centres undefined) | 33% (inactive) | -1% (inactive) | 0% (inactive) | 87% (active) | inactive | inactive | inactive | inactive |
| CS(=O)(=O)Nc1ccc2[nH]cc(C3CCN(CC4CCC(NC(=O)/C=C/c5ccccc5Cl)CC4)CC3)c2c1 (centres undefined) | 7% (inactive) | 12% (inactive) | 2% (inactive) | 96% (active) | inactive | inactive | inactive | inactive |
| CC(=O)Nc1ccc2[nH]cc(C3CCN(CC4CCC(NC(=O)/C=C/c5ccc(Cl)c(Cl)c5)CC4)CC3)c2c1 (centres undefined) | 99% (active) and 59% (active) | 18% (inactive) and 10% (inactive) | 2% (inactive) and 6% (inactive) | 90% (active) and 100% (active) | inactive | inactive | inactive | inactive |
| COc1cccc(C(=O)C2CC2CN2CC=C(c3c(C)[nH]c4ccccc34)CC2)c1 (centres undefined) | 87% (active) | 13% (inactive) | -8% (inactive) | 92% (active) | inactive | inactive | inactive | inactive |
| CC(=O)N(Cc1cccc(-c2cccc(CNCCc3ccccc3)c2)c1)C1CCN(Cc2ccccc2)CC1 | 57% (active) | 22% (inactive) | -3% (inactive) | 100% (active) | inactive | inactive | inactive | inactive |
| CC[C@H]1CN2CC[C@@H]1C[C@H]2[C@H](O)c1cc(N2CCC(O)CC2)nc2ccc(OC)cc12 | 92% (active) | 15% (inactive) | 3% (inactive) | 99% (active) | inactive | inactive | inactive | inactive |
| CCCCCCc1cc(O)c2c3c(c(=O)oc2c1)CCN(C)C3 | 66% (active) | -6% (inactive) | 4% (inactive) | 99% (active) | inactive | inactive | inactive | inactive |
| CC[C@H]1CN2CC[C@@H]1C[C@H]2[C@H](O)c1cc(-c2cccnc2)nc2ccc(OC)cc12 | 99% (active) | 20% (inactive) | 3% (inactive) | 99% (active) | inactive | inactive | inactive | inactive |
| O=C(C=Cc1cccc(Cl)c1Cl)NC1CCC(CN2CCC(c3c[nH]c4ccccc34)CC2)CC1 (centres undefined) | 78% (active) and 5% (inactive) | 40% (inactive) and 33% (inactive) | 6% (inactive) and -5% (inactive) | 102% (active) and 83% (active) | inactive | inactive | inactive | inactive |
| NCc1ccc(-c2ccccc2CN(C(=O)Nc2ccccc2)C2CCN(Cc3ccccc3)CC2)cc1 | 35% (inactive) | 36% (inactive) | 3% (inactive) | 100% (active) | inactive | inactive | inactive | inactive |
| O=C(/C=C/c1ccc(Cl)c(Cl)c1)NC1CCC(CN2CCC(c3c[nH]c4ccc(O)cc34)CC2)CC1 (centres undefined) | 99% (active) and 101% (active) | 38% (inactive) and 35% (inactive) | -1% (inactive) and 6% (inactive) | 100% (active) and 101% (active) | inactive | inactive | inactive | inactive |
